{"source": "PubChem BioAssay AID1835", "about": "(Johns Hopkins Ion Channel Center, 2009)", "note": "Among all 2,400 compounds or so, about 750 (31%) were called active.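 The calls were made as follows: active = median signal gain over dofetilide-blocked control wells reaching their mean plus 3 SD, so readout 1 at least 0; inactive = the rest.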 The list shows a part of the results."}
{"target": "Voltage-gated inwardly rectifying potassium channel KCNH2 (Homo sapiens) (UniProt Q12809)", "sequence (Q12809 whole entry, looked up)": "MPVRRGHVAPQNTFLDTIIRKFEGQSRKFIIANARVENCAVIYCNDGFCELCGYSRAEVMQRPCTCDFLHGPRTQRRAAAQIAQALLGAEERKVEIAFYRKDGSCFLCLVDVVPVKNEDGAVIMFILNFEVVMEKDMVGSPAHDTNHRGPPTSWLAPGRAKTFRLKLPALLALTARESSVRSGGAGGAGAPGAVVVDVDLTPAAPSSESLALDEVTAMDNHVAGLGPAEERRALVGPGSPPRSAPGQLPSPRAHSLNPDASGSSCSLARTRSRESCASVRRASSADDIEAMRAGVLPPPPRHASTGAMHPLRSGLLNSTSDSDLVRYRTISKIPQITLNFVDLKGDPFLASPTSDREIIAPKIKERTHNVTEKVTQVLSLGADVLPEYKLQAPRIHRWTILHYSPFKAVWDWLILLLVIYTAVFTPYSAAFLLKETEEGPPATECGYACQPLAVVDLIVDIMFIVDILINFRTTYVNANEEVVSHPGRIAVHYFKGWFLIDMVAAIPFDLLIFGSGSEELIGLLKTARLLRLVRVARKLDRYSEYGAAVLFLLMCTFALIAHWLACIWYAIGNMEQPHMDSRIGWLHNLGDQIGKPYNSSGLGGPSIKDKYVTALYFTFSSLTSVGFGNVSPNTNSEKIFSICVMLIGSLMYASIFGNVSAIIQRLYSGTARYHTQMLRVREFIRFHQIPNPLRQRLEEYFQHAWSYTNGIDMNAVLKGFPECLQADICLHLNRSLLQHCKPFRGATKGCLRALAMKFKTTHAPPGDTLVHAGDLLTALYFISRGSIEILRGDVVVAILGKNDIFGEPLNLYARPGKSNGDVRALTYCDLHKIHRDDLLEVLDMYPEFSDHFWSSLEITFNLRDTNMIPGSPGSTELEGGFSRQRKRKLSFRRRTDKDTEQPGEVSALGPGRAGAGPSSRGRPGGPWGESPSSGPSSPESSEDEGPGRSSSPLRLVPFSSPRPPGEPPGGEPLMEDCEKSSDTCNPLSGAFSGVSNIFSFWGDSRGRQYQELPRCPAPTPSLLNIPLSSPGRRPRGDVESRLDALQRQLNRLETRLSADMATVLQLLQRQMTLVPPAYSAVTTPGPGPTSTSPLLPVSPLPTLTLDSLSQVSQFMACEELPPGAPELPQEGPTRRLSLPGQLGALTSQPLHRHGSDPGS", "test": "modulators restoring hERG flux under dofetilide – cell-based, thallium flux, duplicate retest, dofetilide IC70, confirmation (AID 1835)", "conditions": "hERG cell line, FluxOR thallium flux, dofetilide-blocked; at 10 µM; stronger effect = higher value"}
{"smiles": "O=C(NC(C(=O)c1ccccc1)n1cnccc1=O)c1ccccc1", "note": "(stereo unspecified)", "activity increase over dofetilide control, less the hit threshold": "-3% (inactive)"}
{"smiles": "Cc1c(-c2ccccc2)sc2nc[nH]c(=S)c12", "activity increase over dofetilide control, less the hit threshold": "52% (active)"}
{"smiles": "CCC1(CC)Cc2ccccc2-c2[nH]c(=S)[nH]c(=O)c21", "activity increase over dofetilide control, less the hit threshold": "-6% (inactive)"}
{"smiles": "CCC(=O)Nc1nnc(-c2ccccn2)o1", "activity increase over dofetilide control, less the hit threshold": "-17% (inactive)"}
{"smiles": "COc1ccc(Cc2c(O)nc(SCC(C)C)[nH]c2=O)cc1", "activity increase over dofetilide control, less the hit threshold": "-18% (inactive)"}
{"smiles": "O=C(O)c1ccc2c(c1)C(=O)N(c1cc([N+](=O)[O-])ccn1)C2=O", "activity increase over dofetilide control, less the hit threshold": "-3% (inactive)"}
{"smiles": "CCCCOc1ccc(-c2c(C#N)c(N)[nH]c(=S)c2C#N)cc1", "activity increase over dofetilide control, less the hit threshold": "38% (active)"}
{"smiles": "O=c1c2cc(Cl)ccc2nc(-c2ccccc2)n1O", "activity increase over dofetilide control, less the hit threshold": "18% (active)"}
{"smiles": "Cc1ccnc(SCCn2c(N3CC(C)OC(C)C3)nc3c2c(=O)n(C)c(=O)n3C)n1", "note": "(stereo unspecified)", "activity increase over dofetilide control, less the hit threshold": "-26% (inactive)"}
{"smiles": "N=C1SCC(=O)N1c1ncc(Cc2ccccc2Cl)s1", "activity increase over dofetilide control, less the hit threshold": "-9% (inactive)"}
{"smiles": "O=C(NC(=S)N(CC1CCC1)CC1CCCO1)c1cccc([N+](=O)[O-])c1", "note": "(stereo unspecified)", "activity increase over dofetilide control, less the hit threshold": "14% (active)"}
{"smiles": "Cc1cc(Cl)ccc1OC(C)C(=O)NCCc1ccc2c(c1)OCCO2", "note": "(stereo unspecified)", "activity increase over dofetilide control, less the hit threshold": "-16% (inactive)"}
{"smiles": "O=C(COc1ccccc1)Nc1ccc(S(=O)(=O)Nc2ccccn2)cc1", "activity increase over dofetilide control, less the hit threshold": "-18% (inactive)"}
{"smiles": "CCOc1ccc(N(CC)C(=O)COc2cc(=O)n(C)c3ccccc23)cc1", "activity increase over dofetilide control, less the hit threshold": "1% (active)"}
{"smiles": "O=C(NC(=S)N1CCN(c2ccc(C(F)(F)F)cc2[N+](=O)[O-])CC1)c1cccs1", "activity increase over dofetilide control, less the hit threshold": "12% (active)"}
{"smiles": "Cc1nnc(SCc2cc(=O)oc3cc(O)ccc23)n1Cc1ccccc1", "activity increase over dofetilide control, less the hit threshold": "12% (active)"}
{"smiles": "CCN1CCN(C(=O)c2ccc(Cn3c(=O)[nH]c4cc(OC)c(OC)cc4c3=O)cc2)CC1", "activity increase over dofetilide control, less the hit threshold": "-17% (inactive)"}
{"smiles": "Nc1nonc1C(=O)N1CCCC1", "activity increase over dofetilide control, less the hit threshold": "-9% (inactive)"}
{"smiles": "Clc1ccc(Nc2nc3cccnc3s2)cc1", "activity increase over dofetilide control, less the hit threshold": "-18% (inactive)"}
{"smiles": "COc1ccc(NC(=O)C2CCN(S(=O)(=O)c3cn(C)nc3C)CC2)cc1", "activity increase over dofetilide control, less the hit threshold": "-12% (inactive)"}
{"smiles": "CC1=Nc2ccc(C)cc2/C1=C/c1c(N)n2c(S(=O)(=O)C(C)C)nsc2nc1=O", "activity increase over dofetilide control, less the hit threshold": "-5% (inactive)"}
{"smiles": "CCOc1ccc2nc(/N=C/c3nc(-c4ccc(Br)cc4)oc3O)sc2c1", "activity increase over dofetilide control, less the hit threshold": "11% (active)"}
{"smiles": "Cc1cc(-c2cccnc2)c(C#N)c(SCc2cccc(F)c2)n1", "activity increase over dofetilide control, less the hit threshold": "-15% (inactive)"}
{"smiles": "CN(C)/C(=N\\S(=O)(=O)c1ccccc1)c1ccc(F)cc1", "activity increase over dofetilide control, less the hit threshold": "-9% (inactive)"}
{"smiles": "CC1CCCC(NC(=S)NC(=O)c2cncc(Br)c2)C1C", "note": "(stereo unspecified)", "activity increase over dofetilide control, less the hit threshold": "-10% (inactive)"}
{"smiles": "CN(C)S(=O)(=O)c1cc(NC2CC(=O)N(c3ccc(F)cc3)C2=O)ccc1Cl", "note": "(stereo unspecified)", "activity increase over dofetilide control, less the hit threshold": "-2% (inactive)"}
{"smiles": "CCCc1nnc(NC(=O)CN2CCOCC2)s1", "activity increase over dofetilide control, less the hit threshold": "-19% (inactive)"}
{"smiles": "CCOC(=O)c1sc(NC(=S)NC(=O)c2ccc(OC)cc2)nc1C", "activity increase over dofetilide control, less the hit threshold": "-2% (inactive)"}
{"smiles": "COc1ccc(-c2nc(=S)c3ccc4ccccc4c3[nH]2)cc1", "activity increase over dofetilide control, less the hit threshold": "76% (active)"}
{"smiles": "CCC1SC2=NC(C)=C(C(=O)OC)C(c3ccc(C(=O)OC)cc3)N2C1=O", "note": "(stereo unspecified)", "activity increase over dofetilide control, less the hit threshold": "-1% (inactive)"}
{"smiles": "C/C(=N/NC(=O)c1cc2ccccc2cc1O)c1ccco1", "activity increase over dofetilide control, less the hit threshold": "40% (active)"}
{"smiles": "N#Cc1cc(-c2ccccc2)nnc1Oc1ccccc1", "activity increase over dofetilide control, less the hit threshold": "-1% (inactive)"}
{"smiles": "O=C(c1ccccc1)N1CCc2ccccc21", "activity increase over dofetilide control, less the hit threshold": "-6% (inactive)"}
{"smiles": "Cc1[nH]c(=S)c(C#N)c(C)c1Cc1ccc(Cl)cc1Cl", "activity increase over dofetilide control, less the hit threshold": "-12% (inactive)"}
{"smiles": "CCc1ccc2[nH]c(=O)c(-c3ccccc3)c(O)c2c1", "activity increase over dofetilide control, less the hit threshold": "-20% (inactive)"}
{"smiles": "O=C(Cn1c(=O)oc2ccccc21)Nc1ccc(F)c(F)c1", "activity increase over dofetilide control, less the hit threshold": "-29% (inactive)"}
{"smiles": "C=CCn1c(-c2cc(-c3ccc(C)cc3)nc3ccccc23)n[nH]c1=S", "activity increase over dofetilide control, less the hit threshold": "-16% (inactive)"}
{"smiles": "CCC1CCCCN1C(=S)NC(=O)c1cccc([N+](=O)[O-])c1", "note": "(stereo unspecified)", "activity increase over dofetilide control, less the hit threshold": "36% (active)"}
{"smiles": "Cc1nnc(C)n1/N=C/c1cc(Br)cc(Br)c1O", "activity increase over dofetilide control, less the hit threshold": "15% (active)"}
{"smiles": "O=C(NC(=S)Nc1ccccc1N1CCCC1)c1ccco1", "activity increase over dofetilide control, less the hit threshold": "4% (active)"}
{"smiles": "CCc1ccc(C(C)NC(=O)C2CCCC2)cc1", "note": "(stereo unspecified)", "activity increase over dofetilide control, less the hit threshold": "1% (active)"}
{"smiles": "O=c1c2cc(Br)ccc2nc(-c2ccc(Cl)cc2)n1O", "activity increase over dofetilide control, less the hit threshold": "101% (active)"}
{"smiles": "Cc1cc(C)c(NC(=O)C2CC3CCC2C3)c(C)c1", "note": "(stereo unspecified)", "activity increase over dofetilide control, less the hit threshold": "-5% (inactive)"}
{"smiles": "Cc1cccc(/N=C/c2sc3ccccc3c2O)n1", "activity increase over dofetilide control, less the hit threshold": "-13% (inactive)"}
{"smiles": "O=c1cc(-c2ccccc2)cc(-c2ccccc2)n1O", "activity increase over dofetilide control, less the hit threshold": "22% (active)"}
{"smiles": "CCCCN(C(=O)CNC(=O)c1cccs1)C(C(=O)NC1CCCC1)c1ccncc1", "note": "(stereo unspecified)", "activity increase over dofetilide control, less the hit threshold": "-6% (inactive)"}
{"smiles": "O=C(NC(=S)Nc1ncc(Br)cc1Br)c1ccccc1", "activity increase over dofetilide control, less the hit threshold": "11% (active)"}
{"smiles": "O=C(O)c1ccc2c3n(nc2c1)-c1ccc(Cl)cc1CO3", "activity increase over dofetilide control, less the hit threshold": "-7% (inactive)"}
{"smiles": "COc1ccc(-n2cnc3ccccc3c2=O)c([N+](=O)[O-])c1", "activity increase over dofetilide control, less the hit threshold": "-9% (inactive)"}
{"smiles": "O=C(COc1ccccc1)Nc1ccc(F)cc1", "activity increase over dofetilide control, less the hit threshold": "-27% (inactive)"}
{"smiles": "CC(C)(C)c1ccc(C(=O)NC(=S)N2CCCC2)cc1", "activity increase over dofetilide control, less the hit threshold": "-6% (inactive)"}
{"smiles": "CN(C)CCNc1ncnc2c1sc1nc(N3CCCC3)c3c(c12)CC(C)(C)OC3", "activity increase over dofetilide control, less the hit threshold": "-10% (inactive)"}
{"smiles": "CCN(Cc1ccccc1)C(=S)NC(=O)c1ccccc1Br", "activity increase over dofetilide control, less the hit threshold": "47% (active)"}
{"smiles": "CCCn1c(SCC(=O)Nc2nc(-c3ccc(OC)cc3)cs2)nc2c1c(=O)n(C)c(=O)n2C", "activity increase over dofetilide control, less the hit threshold": "-8% (inactive)"}
{"smiles": "C=CCN(c1cccc(C(F)(F)F)c1)S(=O)(=O)c1cccc(C(=O)OCC(=O)Nc2ccccc2)c1", "activity increase over dofetilide control, less the hit threshold": "-6% (inactive)"}
{"smiles": "O=C(NC(=S)Nc1ccc(C(F)(F)F)cc1)c1csnn1", "activity increase over dofetilide control, less the hit threshold": "60% (active)"}
{"smiles": "Cc1cccc(/C=N/NC(=O)c2cc(Br)ccc2O)n1", "activity increase over dofetilide control, less the hit threshold": "0% (inactive)"}
{"smiles": "O=C(NC(=S)Nc1cccc(Cl)c1N1CCCCC1)c1cccs1", "activity increase over dofetilide control, less the hit threshold": "-10% (inactive)"}
{"smiles": "Cc1ccc(N=Cc2cc(Br)cc(Cl)c2O)cc1", "activity increase over dofetilide control, less the hit threshold": "-10% (inactive)"}
{"smiles": "S=C(N/N=C/c1ccccc1Cl)Nc1cccc(Cl)c1Cl", "activity increase over dofetilide control, less the hit threshold": "23% (active)"}
{"smiles": "CCOC(=O)c1c(N2C(=O)Nc3ccccc3N2O)n[nH]c1-c1cccc(Cl)c1", "activity increase over dofetilide control, less the hit threshold": "-4% (inactive)"}
{"smiles": "O=C(N/N=C/c1ccccc1[N+](=O)[O-])c1ccc(CN2CCOCC2)cc1", "activity increase over dofetilide control, less the hit threshold": "-4% (inactive)"}
{"smiles": "COc1cccc(OC)c1OCCOCCN1CCN(C)CC1", "activity increase over dofetilide control, less the hit threshold": "-17% (inactive)"}
{"smiles": "Cc1nnc2ccc(-c3cccc(NC(=O)c4ccc(Cl)nc4)c3)nn12", "activity increase over dofetilide control, less the hit threshold": "-12% (inactive)"}
{"smiles": "Cc1ccc(NC(=O)C(=O)NNC(=O)c2ccccc2C)cc1Cl", "activity increase over dofetilide control, less the hit threshold": "54% (active)"}
{"smiles": "CC(=O)c1c(C)nc(C)nc1NC(=O)C(C)C", "activity increase over dofetilide control, less the hit threshold": "-16% (inactive)"}
